# In article PMC11062922 (Nature Chemical Biology, 2023):
# Read-outs that look alike come from different tables or passages of the source.
# Legend:
# Parameters in all cases: species or system human, MV4-11 + K-562 + COLO205 + SK-N-BE2 + OVCAR-8
# [1] = system: FLT3; settings: read-out: apparent Kd, n = 1
# [2] = system: MAPK14; settings: read-out: apparent Kd, n = 1
# [3] = system: AKT2; settings: read-out: apparent Kd, compound concentrations: 100 nM and 1000 nM (sheet 'Samples'), n = 1
# [4] = system: ACVR1B; settings: read-out: apparent Kd, n = 1
# [5] = system: ACVR1; settings: read-out: apparent Kd, n = 1
# [6] = system: CLK4; settings: read-out: apparent Kd, compound concentrations: 100 nM and 1000 nM (sheet 'Samples'), n = 1
# [7] = system: CSNK2A1;CSNK2A3; settings: read-out: apparent Kd, compound concentrations: 100 nM and 1000 nM (sheet 'Samples'), n = 1
# [8] = system: DYRK1A; settings: read-out: apparent Kd, compound concentrations: 100 nM and 1000 nM (sheet 'Samples'), n = 1
# [9] = system: AURKB; settings: read-out: apparent Kd, n = 1
# [10] = system: CSK; settings: read-out: apparent Kd, n = 1
# [11] = system: EPHA1; settings: read-out: apparent Kd, n = 1
# [12] = system: SIK2; settings: read-out: apparent Kd, n = 1
# [13] = system: ZAK; settings: read-out: apparent Kd; compound concentrations: 100 nM and 1000 nM (sheet 'Samples'), CATDS: 1.9718010562251101E-2; n = 1
# [14] = system: BTK; settings: read-out: apparent Kd, n = 1
# [15] = system: DDR1; settings: read-out: apparent Kd; compound concentrations:100 nM and 1000 nM (sheet 'Samples'); n = 1
# [16] = system: SRC; settings: read-out: apparent Kd, compound concentrations: 100 nM and 1000 nM (sheet 'Samples'), n = 1
# [17] = system: TNK1; settings: read-out: apparent Kd, n = 1
# [18] = compound concentrations:100 nM and 1000 nM (sheet 'Samples')
compound,measurement,setting,value
COc1ccc(-n2cnc3c(N)ncnc32)cc1 [SKF-97236],potency estimated from few doses,"[1]; compound concentrations: 100 nM and 1000 nM (sheet 'Samples'), CATDS: 0.20462680651790399",598 nM
same,potency estimated from few doses,"[2]; compound concentrations: 100 nM and 1000 nM (sheet 'Samples'), CATDS: 0.140639496900372",1390 nM
COc1ccc(Nc2nccc(N3CCC(NC(=O)Nc4ccc5c(c4)OCO5)C3)n2)cc1 (centres unmarked) [GSK1379745A],potency estimated from few doses,[3]; CATDS: 4.5642212363568399E-2,1150 nM
NC(=O)c1cccc(Nc2nccc(Nc3cccc4[nH]ncc34)n2)c1 [GW782612X],potency estimated from few doses,"[4]; compound concentrations: 100 nM and 1000 nM (sheet 'Samples'), CATDS: 5.6390113546044701E-2",401 nM
same,potency estimated from few doses,"[5]; compound concentrations: 100 nM and 1000 nM (sheet 'Samples'), CATDS: 0.10376431199902",122 nM
same,potency estimated from few doses,[6]; CATDS: 4.0513674478844103E-2,951 nM
O=C1N=C(NCC(CO)c2ccccc2)S/C1=C\c1ccc2ncccc2c1 (centres unmarked) [RO4582641-000],potency estimated from few doses,[6]; CATDS: 7.8741262727809305E-2,590 nM
same,potency estimated from few doses,[7]; CATDS: 0.138008161076002,140 nM
same,potency estimated from few doses,[8]; CATDS: 9.2693691803080097E-2,353 nM
COc1ccccc1CCNC1=NC(=O)/C(=C/c2ccc3ncccc3c2)S1 [RO4503316-000],potency estimated from few doses,[6]; CATDS: 0.25242389415209998,86.4 nM
same,potency estimated from few doses,[7]; CATDS: 0.132518653833052,327 nM
same,potency estimated from few doses,[8]; CATDS: 0.20132255504791199,128 nM
O=C1N=C(NCc2ccccc2Cl)S/C1=C\c1ccc2ncccc2c1 [RO4506917-000],potency estimated from few doses,[6]; CATDS: 0.16237253930463899,307 nM
same,potency estimated from few doses,[7]; CATDS: 0.21358904197946299,190 nM
COc1cc(Nc2ccnc3cc(-c4ccncc4)ccc23)cc(OC)c1OC.Cl [GW494610A],potency estimated from few doses,"[4]; compound concentrations: 100 nM and 1000 nM (sheet 'Samples'), CATDS: 6.2055393770244598E-2",76.5 nM
same,potency estimated from few doses,"[5]; compound concentrations: 100 nM and 1000 nM (sheet 'Samples'), CATDS: 8.6839126385756693E-2",38.3 nM
same,potency estimated from few doses,"[9]; compound concentrations: 100 nM and 1000 nM (sheet 'Samples'), CATDS: 5.7571781244095399E-2",90.3 nM
same,potency estimated from few doses,"[10]; compound concentrations: 100 nM and 1000 nM (sheet 'Samples'), CATDS: 2.2928225838280001E-2",1390 nM
same,potency estimated from few doses,"[11]; compound concentrations: 100 nM and 1000 nM (sheet 'Samples'), CATDS: 0.10844818822907799",25.4 nM
same,potency estimated from few doses,"[12]; compound concentrations: 100 nM and 1000 nM (sheet 'Samples'), CATDS: 2.3854628716910201E-2",1170 nM
O=C1N=C(NCCc2cccc(Cl)c2)S/C1=C\c1ccc2ncccc2c1 [RO4509201-000],potency estimated from few doses,[6]; CATDS: 0.15614566648302999,153 nM
same,potency estimated from few doses,[7]; CATDS: 0.170383689424982,133 nM
same,potency estimated from few doses,[8]; CATDS: 6.6454923664205107E-2,945 nM
same,potency estimated from few doses,"[1]; compound concentrations: 100 nM and 1000 nM (sheet 'Samples'), CATDS: 6.3899678732730503E-2",1060 nM
O=C1N=C(NCCc2ccccc2F)S/C1=C\c1ccc2ncccc2c1 [RO4498483-000],potency estimated from few doses,[6]; CATDS: 9.8466136533641502E-2,675 nM
same,potency estimated from few doses,[7]; CATDS: 0.15223513812582401,295 nM
same,potency estimated from few doses,[8]; CATDS: 8.8096211342070505E-2,883 nM
same,potency estimated from few doses,"[1]; compound concentrations: 100 nM and 1000 nM (sheet 'Samples'), CATDS: 7.3322298638159894E-2",1520 nM
CS(=O)(=O)CCNCc1ccc(-c2ccc3ncnc(Nc4ccc(OCc5cccc(F)c5)c(C(F)(F)F)c4)c3c2)o1 [GW576484X],potency estimated from few doses,[3]; CATDS: 4.5987801057845099E-2,2420 nM
Cl.Oc1cccc(Nc2ccnc3cc(-c4ccncc4)ccc23)c1 [GW494601A],potency estimated from few doses,"[4]; compound concentrations: 100 nM and 1000 nM (sheet 'Samples'), CATDS: 4.2820592961585899E-2",73.7 nM
same,potency estimated from few doses,"[5]; compound concentrations: 100 nM and 1000 nM (sheet 'Samples'), CATDS: 4.3782572898148998E-2",69 nM
same,potency estimated from few doses,"[11]; compound concentrations: 100 nM and 1000 nM (sheet 'Samples'), CATDS: 8.3232336419421196E-2",14.3 nM
same,potency estimated from few doses,"[12]; compound concentrations: 100 nM and 1000 nM (sheet 'Samples'), CATDS: 2.1329898966899598E-2",1020 nM
same,potency estimated from few doses,[13],1580 nM
Cc1cccc(Nc2nc(NCCN)ncc2C(N)=O)c1 [GSK1292139B],potency estimated from few doses,"[12]; compound concentrations: 100 nM and 1000 nM (sheet 'Samples'), CATDS: 8.4015516979832894E-2",925 nM
CCN(CC)CCOc1ccc(Nc2ncc3cc(-c4c(Cl)cccc4Cl)c(=O)n(C)c3n2)cc1 [SB-601273],potency estimated from few doses,[4]; [18],170 nM
same,potency estimated from few doses,[5]; [18],218 nM
same,potency estimated from few doses,[14]; [18],318 nM
same,potency estimated from few doses,[10]; [18],838 nM
same,potency estimated from few doses,[15],165 nM
same,potency estimated from few doses,[11]; [18],2.59 nM
same,potency estimated from few doses,[1]; [18],891 nM
same,potency estimated from few doses,[2]; [18],678 nM
same,potency estimated from few doses,[12]; [18],55.3 nM
same,potency estimated from few doses,[16]; CATDS: 2.2831439455092799E-2,137 nM
same,potency estimated from few doses,[17]; [18],631 nM
O=C1N=C(NCc2cccs2)SC1Cc1ccc2ncccc2c1 (centres unmarked) [RO4629078-000],potency estimated from few doses,"[5]; compound concentrations: 100 nM and 1000 nM (sheet 'Samples'), CATDS: 8.2545547739811299E-3",1160 nM
same,potency estimated from few doses,"[9]; compound concentrations: 100 nM and 1000 nM (sheet 'Samples'), CATDS: 8.1625100314479202E-3",1200 nM
same,potency estimated from few doses,"[14]; compound concentrations: 100 nM and 1000 nM (sheet 'Samples'), CATDS: 1.32457116906247E-2",360 nM
same,potency estimated from few doses,[6]; CATDS: 1.03422471087564E-2,616 nM
same,potency estimated from few doses,"[10]; compound concentrations: 100 nM and 1000 nM (sheet 'Samples'), CATDS: 1.22881462523177E-2",419 nM
same,potency estimated from few doses,[7]; CATDS: 1.1621769953454601E-2,472 nM
same,potency estimated from few doses,"[11]; compound concentrations: 100 nM and 1000 nM (sheet 'Samples'), CATDS: 1.25959830755684E-2",398 nM
same,potency estimated from few doses,"[1]; compound concentrations: 100 nM and 1000 nM (sheet 'Samples'), CATDS: 7.9273479759833908E-3",1330 nM
same,potency estimated from few doses,"[12]; compound concentrations: 100 nM and 1000 nM (sheet 'Samples'), CATDS: 1.2411552216362301E-2",411 nM
same,potency estimated from few doses,[16]; CATDS: 1.3307336951607501E-2,357 nM
same,potency estimated from few doses,"[17]; compound concentrations: 100 nM and 1000 nM (sheet 'Samples'), CATDS: 2.1497624040677302E-2",158 nM
Cl.O=C1N=C(NCc2ccccn2)S/C1=C\c1ccc2ncccc2c1 [RO4874953-001],potency estimated from few doses,[6]; CATDS: 0.12673851417901799,598 nM
same,potency estimated from few doses,[7]; CATDS: 0.103683643435769,843 nM
same,potency estimated from few doses,[8]; CATDS: 0.10050944146971801,893 nM
CCn1cc(-c2ccnc3[nH]c(-c4cccc(CN(C)C)c4)cc23)c(-c2ccc(NC(=O)N(C)C)cc2)n1 [GSK1070916],potency estimated from few doses,[9]; [18],594 nM
same,potency estimated from few doses,[15],869 nM
CNC1=NC(=O)/C(=C/c2ccc3ncccc3c2)S1 [RO4595949-000],potency estimated from few doses,[6]; CATDS: 7.8220573800827503E-2,429 nM
same,potency estimated from few doses,[7]; CATDS: 0.13596728585800399,136 nM
same,potency estimated from few doses,[8]; CATDS: 0.10780330705145599,209 nM
Cc1ccc(O)cc1Nc1ccnc2cc(-c3ccccn3)ccc12.Cl [GW440139A],potency estimated from few doses,"[4]; compound concentrations: 100 nM and 1000 nM (sheet 'Samples'), CATDS: 0.14783179697021401",9.88 nM
same,potency estimated from few doses,"[5]; compound concentrations: 100 nM and 1000 nM (sheet 'Samples'), CATDS: 2.9577067141002798E-2",556 nM
same,potency estimated from few doses,"[11]; compound concentrations: 100 nM and 1000 nM (sheet 'Samples'), CATDS: 6.90247660864724E-2",38.9 nM
NC1=NC(=O)/C(=C/c2ccc3ncccc3c2)S1 [RO4569139-000],potency estimated from few doses,[6]; CATDS: 7.4487877667225894E-2,1260 nM
same,potency estimated from few doses,[7]; CATDS: 0.13735026532766101,256 nM
same,potency estimated from few doses,[8]; CATDS: 0.43183776325706602,39.3 nM
O=C1N=C(NCc2ccccc2)S/C1=C\c1ccc2ncccc2c1 [RO4442080-000],potency estimated from few doses,[6]; CATDS: 0.11834941417905,701 nM
same,potency estimated from few doses,[7]; CATDS: 0.15313565978355501,438 nM
same,potency estimated from few doses,[8]; CATDS: 9.0282965342826302E-2,1320 nM
